Assay results reported in PubChem BioAssay (Tox21).
Several values for one entry are separate records, joined by “and”; a condition that tells them apart may be missing. Equal values may be shown once. Inconclusive results are not listed. A structure can be active in one record and inactive in another. Activity calls are given as the source filed them. Unless noted, calls come from the whole dose curve; as a rule, active = well fitted curve in the direction sought with a large enough effect in the repeat runs; inconclusive = weak or mixed curves; inactive = no such curve, though single readings can be large; an effect the other way counts as inactive or inconclusive.

Experiments:
[1] = qHTS assay to identify small molecule agonists of the RXR signaling pathway - cell viability counter screen (AID 1159529); note: nearly all actives have a fitted effect of over 50% in size; note: potency is the fitted concentration of half-maximal effect;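 for activity change, negative = cytotoxicity: HEK 293T cells carrying an RXR-alpha UAS beta-lactamase reporter; series mostly up to about 77 µM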
Outline: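 Tox21 10K compounds were tested for cytotoxicity against GeneBLAzer RXR-alpha HEK 293T cells grown in 2% charcoal-stripped FBS. Exposure lasted 16 hr at 37 C, 5% CO2; viability read by CellTiter-Glo luminescence.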

[2] = qHTS assay to identify small molecule antagonists of the retinoic acid receptor (RAR) signaling pathway (AID 1159552; note: nearly all actives have a fitted effect of over 50% in size)
Outline: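 Overnight-plated C3RL4 reporter cells get compound, then retinol to 1 uM final; plates sit 6 hr at 37 C, 5% CO2. A luciferase reagent is added and light output recorded after 30 min at room temperature.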

[3] = qHTS assay to identify small molecule agonists of the retinoic acid receptor (RAR) signaling pathway (AID 1159553)
Outline: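 Luminescence from a RARE-driven luciferase reporter in C3RL4 cells served as the read-out, measured after 30 min with detection reagent at room temperature. Compounds in DMSO were applied for 6 hr at 37 C following overnight seeding.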

[4] = qHTS assay to identify small molecule antagonists of the estrogen related receptor (ERR) signaling pathway from Tox21 library - cell viability counter screen (AID 1224834); note: nearly all actives have a fitted effect of over 30% in size; note: potency is the fitted concentration of half-maximal effect
Outline: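 Fluorescence from CellTiter-Fluor gives the viability read-out, taken 30 min after reagent addition. Before that, ERR cells seeded 6 h earlier were incubated with compounds for 17.5 h at 37 C.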

[5] = target: Luciferin 4-monooxygenase (Photinus pyralis) (UniProt P08659); experiment: qHTS assay to identify small molecule inhibitors of firefly luciferase (AID 1224835); note: nearly all actives have a fitted effect of over 25% in size; note: potency is the fitted concentration of half-maximal effect; for activity change, negative = inhibition: series mostly up to about 120 µM
Luciferin 4-monooxygenase (Photinus pyralis), sequence (P08659 whole entry, looked up): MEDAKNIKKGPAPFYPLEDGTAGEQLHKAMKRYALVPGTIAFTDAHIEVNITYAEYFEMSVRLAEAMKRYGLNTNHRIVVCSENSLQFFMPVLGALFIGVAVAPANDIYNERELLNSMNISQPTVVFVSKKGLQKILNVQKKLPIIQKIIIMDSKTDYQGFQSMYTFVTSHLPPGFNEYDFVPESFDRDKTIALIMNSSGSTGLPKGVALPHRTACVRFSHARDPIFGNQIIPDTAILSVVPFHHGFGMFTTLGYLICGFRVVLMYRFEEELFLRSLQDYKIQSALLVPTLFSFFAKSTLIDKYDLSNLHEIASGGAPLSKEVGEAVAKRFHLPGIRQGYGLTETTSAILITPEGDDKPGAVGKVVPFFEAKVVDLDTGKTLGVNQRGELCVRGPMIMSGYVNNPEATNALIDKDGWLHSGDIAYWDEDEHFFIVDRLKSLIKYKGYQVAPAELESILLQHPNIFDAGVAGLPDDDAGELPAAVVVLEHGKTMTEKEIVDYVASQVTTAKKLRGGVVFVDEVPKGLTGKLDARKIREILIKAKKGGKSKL
Outline: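 Biochemical qHTS: compounds run as interplate titrations against purified firefly enzyme, with D-luciferin and ATP each at its KM concentration. Light output recorded by CCD imaging.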

[6] = qHTS assay to identify small molecule agonists of the constitutive androstane receptor (CAR) signaling pathway - cell viability counter screen (AID 1224836); note: series mostly up to about 92 µM; nearly all actives have a fitted effect of over 45% in size
Outline: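 Fluorescence from CellTiter-Fluor indicates live cells after 23 h exposure. The human hepatoma line expresses hCAR and a CYP2B6-2.2kb reporter. Incubation medium contains 0.75 uM PK11195 (final).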

[7] = qHTS assay to identify small molecule antagonists of the constitutive androstane receptor (CAR) signaling pathway - cell viability counter screen (AID 1224837); note: series mostly up to about 92 µM; nearly all actives have a fitted effect of over 45% in size
Outline: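 HepG2-CYP2B6-hCAR cells, 2500/well, 4 hr pre-incubation; compound titration, 15 conc.; CITCO 50 nM final; 23 hr, 37 C/5% CO2; CellTiter-Fluor, fluorescence intensity.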

[8] = target: Nuclear receptor subfamily 1 group I member 3 (Homo sapiens) (UniProt Q14994); experiment: qHTS assay to identify small molecule antagonists of the constitutive androstane receptor (CAR) signaling pathway (AID 1224838);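 note: HepG2 cells stably expressing hCAR with CYP2B6 luciferase reporter stimulated by CITCO; nearly all actives have a fitted effect of over 40% in size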
Nuclear receptor subfamily 1 group I member 3 (Homo sapiens), sequence (Q14994 whole entry, looked up): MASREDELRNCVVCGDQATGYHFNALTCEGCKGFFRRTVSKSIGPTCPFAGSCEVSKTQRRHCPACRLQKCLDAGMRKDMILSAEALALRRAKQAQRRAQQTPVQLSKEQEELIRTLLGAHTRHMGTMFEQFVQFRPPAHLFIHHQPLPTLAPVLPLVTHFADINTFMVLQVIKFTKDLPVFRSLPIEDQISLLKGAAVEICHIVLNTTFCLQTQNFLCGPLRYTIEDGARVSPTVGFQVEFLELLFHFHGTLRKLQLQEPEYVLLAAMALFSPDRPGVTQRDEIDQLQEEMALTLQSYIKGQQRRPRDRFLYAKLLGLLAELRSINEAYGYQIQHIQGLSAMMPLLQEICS
Outline: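 HepG2-CYP2B6-hCAR cells; 4 h pre-incubation; cpd (15 conc) + CITCO 50 nM final; 24 h, 37 C/5% CO2; ONE-Glo, luminescence.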

[9] = target: Nuclear receptor subfamily 1 group I member 3 (Homo sapiens) (UniProt Q14994); experiment: qHTS assay to identify small molecule agonists of the constitutive androstane receptor (CAR) signaling pathway (AID 1224839);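 note: HepG2 cells stably carrying human CAR and a CYP2B6 luciferase reporter; series mostly up to about 92 µM; nearly all actives have a fitted effect of over 15% in size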
Outline: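 Stable hCAR/CYP2B6-2.2kb HepG2 line in DMEM with 10% FBS; compounds (15 concentrations) and 0.75 uM PK11195 final, 24 h at 37 C/5% CO2, then ONE-Glo luminescence after 30 min.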

[10] = qHTS assay to identify small molecule antagonists of the estrogen related receptor signaling pathway with the pleiotropic PPARgamma coactivator (PGC) from Tox21 10K library - cell viability counter screen (AID 1224840; active = well fitted cell-killing curve with a large enough effect in the repeat runs, not every such curve was filed as active; note: nearly all actives have a fitted effect of over 40% in size; note: potency is the fitted concentration of half-maximal effect)
Outline: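 PGC/ERR cells, 2,000/well; 6 h pre-incubation 37 C/5% CO2; cpd in DMSO via pin tool; 17.5 h 37 C; CellTiter-Fluor, 30 min; fluorescence.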

[11] = target: Thyrotropin receptor (Homo sapiens) (UniProt P16473); experiment: qHTS assay to identify small molecule agonists of the thyroid stimulating hormone receptor (TSHR) signaling pathway (AID 1224843; calls by dose curve; note: nearly all actives have a fitted effect of over 45% in size; note: potency is the fitted concentration of half-maximal effect)
Thyrotropin receptor (Homo sapiens), sequence (P16473 whole entry, looked up): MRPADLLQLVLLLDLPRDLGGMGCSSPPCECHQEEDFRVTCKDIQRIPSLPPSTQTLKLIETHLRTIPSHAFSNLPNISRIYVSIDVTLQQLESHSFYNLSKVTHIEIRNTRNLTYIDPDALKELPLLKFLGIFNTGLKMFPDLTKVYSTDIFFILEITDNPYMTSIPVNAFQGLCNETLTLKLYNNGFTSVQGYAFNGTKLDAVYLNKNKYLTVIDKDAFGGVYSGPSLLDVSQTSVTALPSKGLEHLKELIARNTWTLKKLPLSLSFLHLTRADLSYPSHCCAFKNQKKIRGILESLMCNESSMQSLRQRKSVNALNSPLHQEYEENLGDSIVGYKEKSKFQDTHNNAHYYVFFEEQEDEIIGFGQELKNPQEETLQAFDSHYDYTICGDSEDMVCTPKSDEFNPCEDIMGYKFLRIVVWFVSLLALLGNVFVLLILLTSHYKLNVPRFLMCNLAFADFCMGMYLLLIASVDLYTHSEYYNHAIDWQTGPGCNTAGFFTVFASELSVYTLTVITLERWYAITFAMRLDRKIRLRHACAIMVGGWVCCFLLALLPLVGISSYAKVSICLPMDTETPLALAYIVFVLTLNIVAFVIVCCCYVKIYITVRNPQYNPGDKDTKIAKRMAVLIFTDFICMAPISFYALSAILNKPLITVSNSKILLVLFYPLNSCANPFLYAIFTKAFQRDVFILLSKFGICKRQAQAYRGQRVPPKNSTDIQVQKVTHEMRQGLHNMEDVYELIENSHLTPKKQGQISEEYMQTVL
Outline: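 Steps: seed 800 TSHR-HEK293 cells per well; add test compound and hold 30 min at ambient temperature; dispense cAMP-d2 then anti-cAMP cryptate; incubate 1 h at ambient; measure fluorescence intensity.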

[12] = qHTS assay to identify small molecule antagonists of the retinoid acid receptor (RAR) signaling pathway - cell viability counter screen (AID 1159551); note: nearly all actives have a fitted effect of over 35% in size; note: potency is the fitted concentration of half-maximal effect
Outline: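 Luminescent ATP quantitation (CellTiter-Glo) gave cell viability in C3RL4 cells exposed to test chemicals for 6 h at 37 C alongside 1 uM final retinol.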

[13] = qHTS assay to identify small molecule antagonists of the estrogen related receptor signaling pathway with the pleiotropic PPARgamma coactivator (PGC) from Tox21 10K library (AID 1224841; call rule not given here; note: actives are mostly falling curves and most rising ones were filed inactive; nearly all actives have a fitted effect of over 50% in size; note: potency is the fitted concentration of half-maximal effect; for activity, negative = inhibition: series mostly up to about 92 µM)
Outline: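 PGC/ERR cell line, 2,000 cells/well; 6 h pre-incubation 37 C/5% CO2; compounds (DMSO) pinned in; 18 h, 37 C; One-Glo, 30 min RT; luminescence.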

[14] = qHTS assay to identify small molecule antagonists of the estrogen related receptor (ERR) signaling pathway - cell viability counter screen (AID 1224818);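 note: series mostly up to about 46 µM; viability measured after 17.5 h of compound exposure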
Outline: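 Multiplexed counter screen to separate cytotoxic compounds from true ERR modulators. ERR cells received DMSO-dissolved compounds after a 6 h pre-incubation, were exposed 17.5 h at 37 C, then assayed with CellTiter-Fluor fluorescence.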

[15] = qHTS assay to identify small molecule antagonists of the estrogen related receptor signaling pathway with the pleiotropic PPARgamma coactivator (PGC) cell viability counter screen (AID 1224822; note: series mostly up to about 46 µM)
Outline: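 Cells: PGC/ERR, 2,000/well, 1536-well format. Pre-incubation 6 h, 37 C/5% CO2. Compound exposure 17.5 h, 37 C. Detection: CellTiter-Fluor, 30 min, fluorescence.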

[16] = qHTS assay to identify small molecule agonists of the estrogen related receptor signaling pathway with the pleiotropic PPARgamma coactivator (PGC) from Tox21 10K library (AID 1224842); note: nearly all actives have a fitted effect of over 15% in size
Outline: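 PGC/ERR reporter cell line, 2,000 cells per well, incubated 6 h at 37 C before 23 nL compound in DMSO was added. After 18 h at 37 C, One-Glo luminescence read following 30 min at room temperature.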

[17] = qHTS assay to identify small molecule antagonists of the estrogen related receptor (ERR) signaling pathway (AID 1224819;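 note: luminescence from an ERR-driven luciferase reporter measured with One-Glo reagent; series mostly up to about 46 µM; nearly all actives have a fitted effect of over 50% in size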)
Outline: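 Seed ERR cells 2,000/well; rest 6 h at 37 C/5% CO2; pin compounds in DMSO; incubate 18 h at 37 C; add One-Glo; wait 30 min at room temperature; measure luminescence.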

[18] = qHTS assay to identify small molecule agonists of the estrogen related receptor (ERR) signaling pathway (AID 1224820)
Outline: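 Quantitative HTS of the LOPAC library used NTP ERR reporter cells treated 18 h at 37 C. Signal is luminescence after One-Glo addition and a 30 min room-temperature incubation.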

[19] = test system: estrogen-related receptor alpha (ERRalpha) with PGC-1alpha coactivator, human; experiment: qHTS assay to identify small molecule antagonists of the estrogen related receptor signaling pathway with the pleiotropic PPARgamma coactivator (PGC) (AID 1224821; calls by dose curve)
Outline: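 Quantitative HTS for antagonism: PGC/ERR cells received compounds after 6 h attachment and were incubated 18 h at 37 C, with luminescence (One-Glo) as the endpoint.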

[20] = qHTS assay to identify small molecule agonists of the estrogen related receptor signaling pathway with the pleiotropic PPARgamma coactivator (PGC) (AID 1224823)
Outline: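 Cell-based luciferase assay in the NTP-supplied PGC/ERR line, 2,000 cells/well; 18 h compound exposure at 37 C, luminescence after One-Glo.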
% is set by controls: 0 for no effect and ±100 for the full control effect.

Cc1ccc2c(C)cccc2c1
inactive: Potency [1] | Potency [2] | Potency [3] | Potency [4] | Potency [5] | Potency [6] | Potency [7] | Potency [8] | Potency [9] | Potency [10] | Potency [11]

CN1C[C@H](C(=O)N[C@]2(C)O[C@@]3(O)[C@@H]4CCCN4C(=O)[C@H](Cc4ccccc4)N3C2=O)C=C2c3cccc4[nH]cc(c34)C[C@H]21
active: Potency [1] 22 µM | Potency [4] 24.4 µM and 9.01 µM | Potency [5] 40.1 µM
inactive: Potency [12] | Potency [6] | Potency [7] | Potency [8] | Potency [9] | Potency [10]

O=C([O-])c1ccccn1.O=C([O-])c1ccccn1.O=C([O-])c1ccccn1.[Cr+3]
inactive: Potency [1] | Potency [12] | Potency [4] | Potency [5] | Potency [6] | Potency [7] | Potency [8] | Potency [9] | Potency [10]

CC(C)OC(=O)Cc1ccccc1
inactive: Potency [1] | Potency [12] | Potency [4] | Potency [5] | Potency [6] | Potency [7] | Potency [10] | Potency [11]

C=CCOCC1CO1 (stereo not drawn)
inactive: Potency [1] | Potency [12] | Potency [4] | Potency [5] | Potency [6] | Potency [7] | Potency [8] | Potency [10] | Potency [13] | Potency [11]

CCCCCCCCCCCCN=C(N)N
inactive: activity change, negative = cytotoxicity [1] -15.3% [at 2.72 µM] | activity change, negative = cytotoxicity [12] 2.05% [at 3.27 µM] | activation [3] -2.89% [at 3.75 µM] | viability change, negative = cytotoxic [4] 1.13% [at 3.27 µM] | activity change, negative = inhibition [5] 0.224% [at 4.07 µM] | viability change, negative = cytotoxic [6] 0.263% [at 3.27 µM] | activity change, negative = cytotoxicity [7] -5.88% [at 3.26 µM] | activity, negative = inhibition [8] 9.02% [at 3.26 µM] | viability change, negative = cytotoxic [10] 2.19% [at 3.27 µM] | activation [11] 5.05% [at 3.27 µM]

COc1ccc2c(c1OC)C(=O)O[C@H]2[C@@H]1c2cc3c(cc2CCN1C)OCO3
active: Potency [4] 6.68 µM
inactive: Potency [1] | Potency [12] | outcome [14] | outcome [15] | Potency [5] | Potency [8] | Potency [9] | Potency [11]

CN[C@@H](C)[C@H](O)c1ccccc1
inactive: Potency [1] | Potency [2] | Potency [3] | Potency [4] | Potency [5] | Potency [6] | Potency [7] | Potency [8] | Potency [9] | Potency [10] | Potency [11]

COc1cc(CC#N)cc(OC)c1OC
inactive: Potency [1] | Potency [12] | Potency [4] | Potency [5] | Potency [6] | Potency [7] | Potency [8] | Potency [9] | Potency [10] | Potency [11]

CCOC(=O)c1cn2nc(OP(=S)(OCC)OCC)cc2nc1C
inactive: Potency [1] | Potency [12] | Potency [2] | Potency [5] | Potency [6] | Potency [7] | Potency [10] | Potency [16]
active: Potency [13] 43.3 µM

C[N+]1(CCF)[C@@H]2CC[C@H]1CC(OC(=O)C(O)(c1ccccc1)c1ccccc1)C2 (stereo partly drawn)
inactive: Potency [1] | Potency [12] | Potency [4] | Potency [5] | Potency [6] | Potency [7] | Potency [9] | Potency [10] | Potency [11]

O=C(O)C(O)C(O)C(=O)O (stereo not drawn)
inactive: Potency [1] | Potency [12] | Potency [4] | Potency [5]

CC1(C)[C@H](C(=O)O[C@H](C#N)c2cccc(Oc3ccccc3)c2)[C@@H]1C=C(Br)Br
inactive: Potency [1] | Potency [12] | Potency [4] | Potency [5] | Potency [6] | Potency [7] | Potency [13] | Potency [16]

O=[N+]([O-])c1cc(Cl)c(Cl)cc1Cl
inactive: Potency [1] | Potency [12] | Potency [4] | Potency [5] | Potency [6] | Potency [7] | Potency [8] | Potency [9] | Potency [10] | Potency [13]

CCCCCCCCCCCC[N+](C)(C)CCOc1ccccc1
inactive: Potency [5] | Potency [8] | Potency [16]
active: Potency [1] 8.71 µM and 12 µM | Potency [12] 61.1 µM | Potency [4] 61.1 µM and 26.6 µM | Potency [10] 61.1 µM and 29.8 µM
48.6 µM (active) and inactive: Potency [11]

O=C(CCl)CCl
inactive: Potency [1] | Potency [12] | Potency [4] | Potency [5] | Potency [6] | Potency [7] | Potency [10] | Potency [11]

CC(C)(C)NCC(O)c1ccccc1Cl (stereo not drawn)
inactive: Potency [1] | Potency [12] | outcome [14] | outcome [17] | outcome [18] | outcome [19] | outcome [15] | outcome [20] | Potency [4] | Potency [5] | Potency [6] | Potency [7] | Potency [8] | Potency [9] | Potency [10] | Potency [13] | Potency [11]

NC(=O)CF
inactive: Potency [1] | Potency [12] | Potency [4] | Potency [5] | Potency [6] | Potency [7] | Potency [8] | Potency [9] | Potency [11]

CCNC(=O)NC(=O)/C(C#N)=N/OC
inactive: Potency [1] | Potency [12] | Potency [3] | Potency [4] | Potency [5] | Potency [6] | Potency [7] | Potency [8] | Potency [9] | Potency [10] | Potency [13] | Potency [16] | Potency [11]

COC(=O)Cc1ccccc1
inactive: Potency [1] | Potency [2] | Potency [3] | Potency [4] | Potency [5] | Potency [6] | Potency [7] | Potency [8] | Potency [9] | Potency [10]

O=C(O)c1ccc(=O)[nH]c1
inactive: Potency [1] | Potency [12] | Potency [4] | Potency [5] | Potency [6] | Potency [7] | Potency [8] | Potency [9] | Potency [10] | Potency [13] | Potency [11]
